Inconclusive results are not listed. Calls of active or inactive are those of the source. How the source made its calls, unless noted: active means hit-call score of the fitted dose curve at least 0.9, where 1 is the maximum; inconclusive means response in the unintended direction; inactive means score below 0.9.
How the values were obtained:
[1] = ATG_TCF_b_cat_CIS: Attagene CIS-FACTORIAL HepG2 Assay for human T-Cell-Factor with beta-catenin (TCF/b-cat) (AID 2282965; active means hit-call score of the fitted dose curve at least 0.9, where 1 is the maximum; inactive means score below 0.9); settings: HepG2 TCF/beta-catenin cis-reporter transcription, actives raise or lower the signal
In short: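 Measured: reporter mRNA in HepG2 transiently transfected with cis-promoter reporter units, 24 h after chemical addition. Fitting was bidirectional, DMSO as negative control.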

[2] = ATG_TAL_CIS: Attagene CIS-FACTORIAL HepG2 Assay for human TAL Basal Promoter (AID 2282966; active means hit-call score of the fitted dose curve at least 0.9, where 1 is the maximum; inactive means score below 0.9;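 further: background control endpoint measuring basal TAL promoter reporter mRNA not a specific factor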); settings: HepG2 Attagene cis-factorial TAL promoter reporter; actives raise or lower the signal
In short: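 Human hepatoma HepG2 cells, transfected with promoter-regulated reporter units, were treated 24 h. Reporter transcript levels, measured through RT-PCR and capillary electrophoresis, were fitted for gain or loss relative to DMSO.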

[3] = ATG_TGFb_CIS: Attagene CIS-FACTORIAL HepG2 Assay for human Transforming Growth Factor (TGF) (AID 2282967; active means hit-call score of the fitted dose curve at least 0.9, where 1 is the maximum; inactive means score below 0.9); settings: HepG2 Attagene CIS TGFb reporter, mRNA transcription; actives raise or lower the signal
In short: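 Multiplexed cis-reporter HepG2 system, 24 h treatment; mRNA induction read by fluorescence after RT-PCR and CE; DMSO negative control, bidirectional curve fitting.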

[4] = ATG_VDRE_CIS: Attagene CIS-FACTORIAL HepG2 Assay for human Vitamin D Receptor Element (VDRE) (AID 2282968; active means hit-call score of the fitted dose curve at least 0.9, where 1 is the maximum; inactive means score below 0.9); settings: HepG2 VDRE cis-reporter transcription, actives raise or lower the signal
In short: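 Measures endogenous factor activity through cis-element-driven reporter transcripts in transiently transfected HepG2. Cells are treated 24 h; reporter mRNA is quantified by RT-PCR and capillary electrophoresis; fitting is bidirectional.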

[5] = biological target: Estrogen receptor (Homo sapiens) (UniProt P03372); experiment: ATG_ERa_TRANS: Attagene TRANS-FACTORIAL HepG2 Assay for human Estrogen Receptor alpha (ERa) (AID 2282970); settings: HepG2 Attagene TRANS ERa GAL4 reporter, mRNA
In short: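 Signal derives from fluorescence of labelled reporter PCR fragments separated by capillary electrophoresis. HepG2 cells transiently carrying multiple GAL4-UAS reporter units were treated 24 hours, and induction above DMSO baseline was fitted as activity.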

[6] = ATG_M_19_TRANS: Attagene TRANS-FACTORIAL HepG2 Assay for M19 Transcription Factor (Internal Marker) (AID 2282974); settings: HepG2 Attagene TRANS-FACTORIAL M19 internal marker reporter
In short: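 Background-control readout: after 24 h chemical exposure of transfected HepG2 carrying GAL4-driven reporter units, RNA was reverse-transcribed, amplified, fluorescently labeled and sized by capillary electrophoresis; gain-of-signal fit against DMSO.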

[7] = biological target: Glucocorticoid receptor (Homo sapiens) (UniProt P04150); experiment: ATG_GR_TRANS: Attagene TRANS-FACTORIAL HepG2 Assay for human Glucocorticoid Receptor (GR) (AID 2282978); settings: HepG2 Attagene TRANS GR reporter, mRNA transcription;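 further: activators score as hits since higher reporter transcript over DMSO is fitted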
In short: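 Readout is reporter transcript from a chimeric GR-Gal4 acting on GAL4-UAS in transfected human HepG2 liver cells after 24 h exposure, quantified by RT-PCR and capillary electrophoresis. Activation fitted upward against DMSO.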

[8] = biological target: Oxysterols receptor LXR-alpha (Homo sapiens) (UniProt Q13133); experiment: ATG_LXRa_TRANS: Attagene TRANS-FACTORIAL HepG2 Assay for human Liver X Receptor alpha (LXRa) (AID 2282980); settings: HepG2 Attagene TRANS reporter, LXRa transactivation
In short: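 In this multiplexed TRANS system, compounds act on HepG2 cells carrying GAL4-UAS reporter units and a receptor-GAL4 fusion for 24 h. Induced reporter RNA is amplified, fluorescently labelled and sized by capillary electrophoresis, with DMSO as baseline.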

[9] = biological target: Oxysterols receptor LXR-beta (Homo sapiens) (UniProt P55055); experiment: ATG_LXRb_TRANS: Attagene TRANS-FACTORIAL HepG2 Assay for human Liver X Receptor beta (LXRb) (AID 2282981); settings: HepG2 Attagene TRANS GAL4-LXRb reporter, mRNA
In short: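 After 24 h of chemical treatment, transfected HepG2 cells yield total RNA; reporter cDNA is PCR-amplified, FAM-labelled, HpaI-cut and run on capillary electrophoresis. Signal reflects chimeric LXRb-Gal4 activity on GAL4-UAS reporters.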

[10] = ATG_M_32_TRANS: Attagene TRANS-FACTORIAL HepG2 Assay for M32 Transcription Factor (Internal Marker) (AID 2282984); settings: HepG2 Attagene TRANS M32 internal marker reporter
In short: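 Cell-based TRANS-format assay in HepG2: exogenous chimeric GAL4 reporter units transiently expressed, compounds applied 24 h. Reporter mRNA detected by RT-PCR plus capillary electrophoresis; this readout is an internal background marker.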

[11] = biological target: Nuclear receptor subfamily 4 group A member 2 (Homo sapiens) (UniProt P43354); experiment: ATG_NURR1_TRANS: Attagene TRANS-FACTORIAL HepG2 Assay for human Nuclear Receptor Related Protein 1 (NURR1) (AID 2282985); settings: HepG2 Attagene TRANS reporter, mRNA readout
In short: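 Measures transcriptional activation by an exogenous NR-Gal4 chimera in transfected HepG2 liver cells. After 24 h, reporter RNA is reverse-transcribed, amplified and resolved by capillary electrophoresis; DMSO defines baseline.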

[12] = biological target: Transcriptional activator Myb (Homo sapiens) (UniProt P10242); experiment: ATG_Myb_CIS: Attagene CIS-FACTORIAL HepG2 Assay for human Myeloblastosis (Myb) Proto-Oncogene Transcription Factor (AID 2282986; active means hit-call score of the fitted dose curve at least 0.9, where 1 is the maximum; inactive means score below 0.9); settings: HepG2 Attagene CIS-FACTORIAL Myb reporter transcription; actives raise or lower the signal
In short: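 Reporter mRNA is quantified by RT-PCR and capillary electrophoresis 24 h after dosing HepG2 cells transfected with cis-regulated reporter units, which track endogenous transcription factor activity. Gain and loss of signal are fitted versus DMSO baseline.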

[13] = biological target: Steroid hormone receptor ERR1 (Homo sapiens) (UniProt P11474); experiment: ATG_ERRa_TRANS: Attagene TRANS-FACTORIAL HepG2 Assay for human Estrogen-Related Receptor alpha (ERRa) (AID 2282971); settings: HepG2 Attagene TRANS reporter, ERRa transactivation
In short: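 Signal gain relative to DMSO for an ERRa-Gal4 chimeric receptor, read as reporter mRNA by RT-PCR/capillary electrophoresis. Human HepG2 liver cells, transient multiplex reporter transfection, 24 h chemical exposure.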

[14] = biological target: X-box-binding protein 1 (Homo sapiens) (UniProt P17861); experiment: ATG_Xbp1_CIS: Attagene CIS-FACTORIAL HepG2 Assay for human X-box Binding Protein 1 (XBP1) (AID 2282972; active means hit-call score of the fitted dose curve at least 0.9, where 1 is the maximum; inactive means score below 0.9); settings: HepG2 XBP1 cis-element reporter, Attagene multiplex; actives raise or lower the signal
In short: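 Multiplexed cis-reporter readout in transfected HepG2 liver cells. Exposure lasted 24 hours. Activity in either direction was fitted against DMSO as negative control and baseline.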

[15] = ATG_GAL4_TRANS: Attagene TRANS-FACTORIAL HepG2 Assay for GAL4 (Internal Marker) (AID 2282976); settings: HepG2 Attagene TRANS GAL4 internal marker reporter
In short: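 Liver HepG2 line bearing multiplexed GAL4-UAS reporter constructs; 24 h chemical treatment. Transcripts were quantified as fluorescent fragments on capillary electrophoresis after RT-PCR and HpaI cut, with activity fitted upward from DMSO.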

[16] = biological target: Estrogen-related receptor gamma (Homo sapiens) (UniProt P62508); experiment: ATG_ERRg_TRANS: Attagene TRANS-FACTORIAL HepG2 Assay for human Estrogen-Related Receptor gamma (ERRg) (AID 2282977); settings: HepG2 Attagene TRANS reporter, ERRg transactivation;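 further: hits increase reporter signal over DMSO so potencies reflect activators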
In short: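 Readout: fluorescent reporter-mRNA fragments resolved by capillary electrophoresis after RT-PCR and HpaI cut. Cells: transiently transfected HepG2 carrying GAL4-UAS reporters driven by exogenous NR-Gal4 chimeras, dosed 24 h. Activity fitted upward relative to DMSO baseline.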

[17] = biological target: Hepatocyte nuclear factor 4-alpha (Homo sapiens) (UniProt P41235); experiment: ATG_HNF4a_TRANS: Attagene TRANS-FACTORIAL HepG2 Assay for human Hepatocyte Nuclear Factor 4 alpha (HNF4a) (AID 2282982); settings: HepG2 HNF4a transactivation reporter, mRNA readout
In short: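 Multiplexed reporter assay: transfected HepG2, 24 h exposure, total RNA → oligo(dT) RT → PCR → 6-FAM extension → HpaI digest → CE fluorescence. DMSO = negative control.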

[18] = ATG_M_06_TRANS: Attagene TRANS-FACTORIAL HepG2 Assay for M06 Transcription Factor (Internal Marker) (AID 2282983); settings: HepG2 Attagene TRANS M06 internal marker reporter
In short: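 Multi-reporter-transfected HepG2, 24 h treatment; reporter transcripts quantified via RT-PCR, primer-extension labelling and CE. DMSO-normalized gain-of-signal fit.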

[19] = biological target: Bile acid receptor (Homo sapiens) (UniProt Q96RI1); experiment: ATG_FXR_TRANS: Attagene TRANS-FACTORIAL HepG2 Assay for Farnesoid X Receptor (FXR) (AID 2282979); settings: HepG2 Attagene TRANS FXR-GAL4 reporter transcription;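 further: hits raise reporter mRNA above DMSO so AC50 marks FXR activation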
In short: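 After 24 h chemical treatment of transfected HepG2 cells, GAL4-UAS reporter transcripts driven by an exogenous FXR-GAL4 fusion were measured by RT-PCR and capillary electrophoresis. Increases over DMSO were fitted.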

Measured: AC50

Sequence of Nuclear receptor subfamily 4 group A member 2 (Homo sapiens) (P43354 whole entry, looked up, the tested form may be a part): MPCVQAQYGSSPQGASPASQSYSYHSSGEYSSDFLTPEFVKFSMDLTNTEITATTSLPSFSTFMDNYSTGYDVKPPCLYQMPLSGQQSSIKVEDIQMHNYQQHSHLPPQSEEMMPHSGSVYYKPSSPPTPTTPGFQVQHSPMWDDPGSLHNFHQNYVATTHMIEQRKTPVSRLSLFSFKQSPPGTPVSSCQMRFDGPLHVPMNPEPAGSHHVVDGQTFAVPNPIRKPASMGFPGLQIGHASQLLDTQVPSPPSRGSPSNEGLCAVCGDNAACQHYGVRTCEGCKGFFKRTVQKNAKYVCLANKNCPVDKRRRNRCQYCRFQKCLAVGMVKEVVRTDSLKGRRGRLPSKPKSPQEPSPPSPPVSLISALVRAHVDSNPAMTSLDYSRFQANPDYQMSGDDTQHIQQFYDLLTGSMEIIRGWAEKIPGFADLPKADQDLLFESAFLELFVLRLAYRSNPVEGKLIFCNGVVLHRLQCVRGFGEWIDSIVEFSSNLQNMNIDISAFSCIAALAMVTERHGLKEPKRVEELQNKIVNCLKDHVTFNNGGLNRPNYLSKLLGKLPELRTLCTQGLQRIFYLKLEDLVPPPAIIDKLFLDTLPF
Sequence of Hepatocyte nuclear factor 4-alpha (Homo sapiens) (P41235 whole entry, looked up): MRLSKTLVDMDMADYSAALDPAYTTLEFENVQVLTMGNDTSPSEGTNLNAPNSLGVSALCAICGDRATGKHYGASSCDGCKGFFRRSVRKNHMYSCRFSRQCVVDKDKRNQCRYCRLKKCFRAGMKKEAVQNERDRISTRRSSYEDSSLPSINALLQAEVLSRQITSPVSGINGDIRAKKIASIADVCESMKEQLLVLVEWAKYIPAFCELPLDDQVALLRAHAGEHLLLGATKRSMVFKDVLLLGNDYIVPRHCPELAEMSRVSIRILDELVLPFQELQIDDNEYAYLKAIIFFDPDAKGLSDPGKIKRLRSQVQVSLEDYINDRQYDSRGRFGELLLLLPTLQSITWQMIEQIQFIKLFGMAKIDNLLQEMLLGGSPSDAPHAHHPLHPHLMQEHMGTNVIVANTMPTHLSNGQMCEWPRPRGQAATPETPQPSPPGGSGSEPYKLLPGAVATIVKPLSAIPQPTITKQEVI
Sequence of Bile acid receptor (Homo sapiens) (Q96RI1 whole entry, looked up, the tested form may be a part): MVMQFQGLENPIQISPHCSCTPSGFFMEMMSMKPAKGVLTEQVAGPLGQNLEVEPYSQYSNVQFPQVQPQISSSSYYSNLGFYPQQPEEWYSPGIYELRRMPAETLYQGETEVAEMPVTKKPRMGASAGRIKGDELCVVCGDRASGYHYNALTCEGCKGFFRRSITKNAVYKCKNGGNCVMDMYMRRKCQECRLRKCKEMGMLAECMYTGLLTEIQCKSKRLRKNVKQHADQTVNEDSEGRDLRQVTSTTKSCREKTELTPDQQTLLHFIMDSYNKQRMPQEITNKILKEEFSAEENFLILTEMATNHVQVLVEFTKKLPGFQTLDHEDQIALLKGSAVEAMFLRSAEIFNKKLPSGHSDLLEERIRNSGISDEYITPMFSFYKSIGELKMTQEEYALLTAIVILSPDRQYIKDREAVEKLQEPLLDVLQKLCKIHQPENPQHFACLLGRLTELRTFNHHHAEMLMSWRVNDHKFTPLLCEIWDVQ
Sequence of Estrogen-related receptor gamma (Homo sapiens) (P62508 whole entry, looked up, the tested form may be a part): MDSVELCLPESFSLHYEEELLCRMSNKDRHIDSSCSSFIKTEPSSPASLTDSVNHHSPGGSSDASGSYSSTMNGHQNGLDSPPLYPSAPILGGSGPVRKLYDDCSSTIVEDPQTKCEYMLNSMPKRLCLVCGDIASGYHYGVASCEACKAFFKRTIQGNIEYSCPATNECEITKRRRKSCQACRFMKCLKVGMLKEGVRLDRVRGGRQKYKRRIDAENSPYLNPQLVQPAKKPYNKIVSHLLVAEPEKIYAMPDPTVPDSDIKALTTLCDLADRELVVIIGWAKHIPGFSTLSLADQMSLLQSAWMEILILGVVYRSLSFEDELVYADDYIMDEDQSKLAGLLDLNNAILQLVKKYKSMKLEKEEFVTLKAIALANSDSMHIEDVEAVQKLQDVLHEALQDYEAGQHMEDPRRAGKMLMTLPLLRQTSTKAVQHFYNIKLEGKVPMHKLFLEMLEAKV
Sequence of Oxysterols receptor LXR-alpha (Homo sapiens) (Q13133 whole entry, looked up, the tested form may be a part): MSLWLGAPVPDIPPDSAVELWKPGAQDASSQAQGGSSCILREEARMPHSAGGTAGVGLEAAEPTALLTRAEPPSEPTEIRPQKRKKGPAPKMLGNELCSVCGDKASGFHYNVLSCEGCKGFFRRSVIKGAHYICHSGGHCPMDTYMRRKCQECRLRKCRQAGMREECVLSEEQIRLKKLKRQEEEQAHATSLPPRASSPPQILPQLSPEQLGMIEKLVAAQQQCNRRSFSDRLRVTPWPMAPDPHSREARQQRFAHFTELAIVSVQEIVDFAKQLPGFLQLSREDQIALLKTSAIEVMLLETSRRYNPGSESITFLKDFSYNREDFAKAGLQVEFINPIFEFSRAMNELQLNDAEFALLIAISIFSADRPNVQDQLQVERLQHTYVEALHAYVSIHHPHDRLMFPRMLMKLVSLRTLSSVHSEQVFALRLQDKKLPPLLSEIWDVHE
Sequence of X-box-binding protein 1 (Homo sapiens) (P17861 whole entry, looked up): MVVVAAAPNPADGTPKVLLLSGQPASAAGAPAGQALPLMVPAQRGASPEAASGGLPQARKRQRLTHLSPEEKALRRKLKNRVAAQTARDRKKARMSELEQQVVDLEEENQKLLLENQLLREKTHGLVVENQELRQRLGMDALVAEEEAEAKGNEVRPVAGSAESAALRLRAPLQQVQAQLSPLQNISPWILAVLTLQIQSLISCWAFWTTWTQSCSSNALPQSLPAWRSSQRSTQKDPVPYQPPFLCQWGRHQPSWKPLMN
Sequence of Estrogen receptor (Homo sapiens) (P03372 whole entry, looked up, the tested form may be a part): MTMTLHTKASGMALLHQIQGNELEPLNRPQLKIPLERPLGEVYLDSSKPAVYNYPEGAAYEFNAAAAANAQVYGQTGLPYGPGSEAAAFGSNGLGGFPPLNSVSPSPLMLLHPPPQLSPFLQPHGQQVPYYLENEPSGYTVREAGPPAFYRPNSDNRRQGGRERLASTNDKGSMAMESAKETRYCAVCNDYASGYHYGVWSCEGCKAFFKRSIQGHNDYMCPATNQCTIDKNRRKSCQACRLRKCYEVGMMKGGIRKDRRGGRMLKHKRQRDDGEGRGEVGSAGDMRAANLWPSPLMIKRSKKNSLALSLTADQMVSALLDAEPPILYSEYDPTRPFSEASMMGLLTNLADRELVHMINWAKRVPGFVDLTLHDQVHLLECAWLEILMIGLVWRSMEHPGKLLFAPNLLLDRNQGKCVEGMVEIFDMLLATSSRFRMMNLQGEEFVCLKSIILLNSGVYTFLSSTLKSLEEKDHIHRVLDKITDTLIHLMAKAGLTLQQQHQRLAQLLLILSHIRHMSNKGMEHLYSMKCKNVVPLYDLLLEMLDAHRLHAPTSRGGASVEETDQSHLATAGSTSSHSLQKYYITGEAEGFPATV
Sequence of Oxysterols receptor LXR-beta (Homo sapiens) (P55055 whole entry, looked up, the tested form may be a part): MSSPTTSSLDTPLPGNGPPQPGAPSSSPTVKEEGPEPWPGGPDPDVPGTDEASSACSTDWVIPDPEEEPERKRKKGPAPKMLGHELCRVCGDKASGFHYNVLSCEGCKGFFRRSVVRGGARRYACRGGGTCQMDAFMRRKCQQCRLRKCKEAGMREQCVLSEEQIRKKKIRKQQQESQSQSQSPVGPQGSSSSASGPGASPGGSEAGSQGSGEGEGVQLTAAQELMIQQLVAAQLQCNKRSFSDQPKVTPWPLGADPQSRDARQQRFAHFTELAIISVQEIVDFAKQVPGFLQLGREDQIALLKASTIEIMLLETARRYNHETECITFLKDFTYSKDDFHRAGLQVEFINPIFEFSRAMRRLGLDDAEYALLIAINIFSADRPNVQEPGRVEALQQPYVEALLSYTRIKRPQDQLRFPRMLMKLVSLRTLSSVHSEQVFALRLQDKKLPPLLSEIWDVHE
Sequence of Transcriptional activator Myb (Homo sapiens) (P10242 whole entry, looked up): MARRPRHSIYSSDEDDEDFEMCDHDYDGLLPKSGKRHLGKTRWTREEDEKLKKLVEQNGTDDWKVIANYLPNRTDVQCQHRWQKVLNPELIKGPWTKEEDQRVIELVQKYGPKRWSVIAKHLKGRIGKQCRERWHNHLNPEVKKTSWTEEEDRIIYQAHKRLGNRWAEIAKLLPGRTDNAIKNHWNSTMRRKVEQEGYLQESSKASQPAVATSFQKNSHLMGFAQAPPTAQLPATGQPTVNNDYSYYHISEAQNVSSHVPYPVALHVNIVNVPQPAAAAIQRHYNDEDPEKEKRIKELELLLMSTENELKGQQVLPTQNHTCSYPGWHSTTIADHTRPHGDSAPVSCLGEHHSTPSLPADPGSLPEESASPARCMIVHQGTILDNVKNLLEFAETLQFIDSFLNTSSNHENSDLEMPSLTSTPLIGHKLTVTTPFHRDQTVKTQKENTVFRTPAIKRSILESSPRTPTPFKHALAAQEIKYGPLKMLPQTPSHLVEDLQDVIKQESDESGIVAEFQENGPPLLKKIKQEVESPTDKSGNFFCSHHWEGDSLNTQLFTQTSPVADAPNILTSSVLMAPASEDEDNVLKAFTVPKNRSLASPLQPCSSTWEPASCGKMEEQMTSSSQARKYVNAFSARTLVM
Sequence of Steroid hormone receptor ERR1 (Homo sapiens) (P11474 whole entry, looked up, the tested form may be a part): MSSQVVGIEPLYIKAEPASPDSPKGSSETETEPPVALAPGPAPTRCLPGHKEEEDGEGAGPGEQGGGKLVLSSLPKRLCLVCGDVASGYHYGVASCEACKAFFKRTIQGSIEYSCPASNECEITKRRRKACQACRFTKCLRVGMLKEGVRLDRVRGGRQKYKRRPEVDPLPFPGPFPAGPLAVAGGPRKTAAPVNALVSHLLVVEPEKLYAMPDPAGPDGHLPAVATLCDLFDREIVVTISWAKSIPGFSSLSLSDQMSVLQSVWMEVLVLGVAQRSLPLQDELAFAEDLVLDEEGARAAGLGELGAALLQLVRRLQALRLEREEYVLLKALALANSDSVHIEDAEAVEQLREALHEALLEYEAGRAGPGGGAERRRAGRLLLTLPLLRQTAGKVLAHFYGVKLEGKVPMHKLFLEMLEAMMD

CCCCCCCCCCCC(=O)OCC
not listed: [13] | [14] | [15] | [16] | [17] | [18] | [19]
inactive: all other assays above

O=S(=O)(O)c1ccc(Nc2nc(Nc3ccc(C=Cc4ccc(Nc5nc(Nc6ccc(S(=O)(=O)O)cc6)nc(N(CCO)CCO)n5)cc4S(=O)(=O)O)c(S(=O)(=O)O)c3)nc(N(CCO)CCO)n2)cc1
not listed: [5] | [6] | [8] | [9] | [11] | [19]
inactive: all other assays above

C=C[C@@]1(C)CC(=O)[C@]2(O)[C@@]3(C)[C@@H](O)CCC(C)(C)[C@@H]3[C@H](O)[C@H](OC(C)=O)[C@@]2(C)O1
active: [4] 2.1 µM | [5] 2.1 µM | [7] 42.5 µM | [9] 973 nM
not listed: [6] | [12] | [13] | [15] | [16] | [19]
inactive: all other assays above

CC1=CP(=O)(c2ccccc2)CC1 (stereo not given)
not listed: [5] | [8] | [9] | [10] | [14] | [15] | [17] | [18]
inactive: all other assays above

O=C1CCCCC1C1CCCCC1 (stereo not given)
inactive: [1] | [2] | [3] | [4] | [5] | [6] | [15] | [8] | [11] | [12]

C=CC(C)(O)CC/C=C(\C)CC (stereo not given)
active: [5] 30.3 µM
inactive: [1] | [2] | [3] | [4] | [6] | [7] | [8] | [9] | [10]

C=CCCCCCCCCO
not listed: [6] | [8] | [9] | [10] | [13] | [16] | [19]
inactive: all other assays above

CC(C)=CCl
not listed: [6] | [8] | [11] | [13] | [15] | [16]
inactive: all other assays above

O=C(O)C1CCC(C(=O)O)CC1 (stereo not given)
inactive: [1] | [2] | [3] | [4] | [5] | [18] | [11] | [12]

Oc1ccc(/C=C/c2cc(O)cc(O)c2)cc1
active: [1] 27.3 µM | [5] 6 µM | [11] 74.6 µM
not listed: [6] | [7] | [10] | [13] | [16]
inactive: all other assays above

C1CNCCN1
inactive: [1] | [2] | [3] | [4] | [5] | [14] | [15] | [18] | [12]

CC1OC(=O)C(C)OC1=O (stereo not given)
not listed: [6] | [7] | [8] | [9] | [13] | [14] | [16] | [19]
inactive: all other assays above

CCCCCCCCCCCCC
not listed: [6] | [8] | [13] | [16]
inactive: all other assays above

CC(C)OC(=O)c1ccccc1
inactive: [1] | [2] | [3] | [4] | [5] | [14] | [16] | [17] | [18] | [12]

CCCCCCO
not listed: [6] | [7] | [8] | [10] | [13] | [15] | [16] | [19]
inactive: all other assays above

Cc1ccc([N+](=O)[O-])cc1N
not listed: [6] | [7] | [8] | [11] | [13] | [14] | [16]
inactive: all other assays above

Oc1c(Cl)cc(Cl)c(Cl)c1Cl
active: [4] 59.8 µM
inactive: [1] | [2] | [3] | [5] | [14] | [8] | [9] | [17] | [18] | [12]

CCCCCCCCC(CO)CCCCCC (stereo not given)
not listed: [6] | [11] | [12] | [13] | [15] | [16] | [17] | [19]
inactive: all other assays above

O=C(O[C@@H]1Cc2c(O)cc(O)cc2O[C@@H]1c1cc(O)c(O)c(O)c1)c1cc(O)c(O)c(O)c1
active: [1] 36 µM
not listed: [6] | [7] | [10] | [13] | [16] | [17] | [19]
inactive: all other assays above

C[Si](C)(C)N[Si](C)(C)C
inactive: [1] | [2] | [3] | [4] | [5] | [14] | [17] | [18] | [12]

CCOC(=O)C1=NOC(c2ccccc2)(c2ccccc2)C1
not listed: [6] | [7] | [8] | [11] | [13] | [15] | [16] | [17]
inactive: all other assays above

CC(C=O)c1ccccc1 (stereo not given)
active: [4] 9.33 µM
not listed: [6] | [7] | [8] | [9] | [12] | [13] | [16]
inactive: all other assays above
